SRC1 TRFRET art: flags TR-FRET format artefacts in PPARgamma SRC-1 recruitment agonist screen; TR-FRET ratio at 8 µM; 99,000 compounds, 0.34% hits; TR-FRET detection artefact counter-screen, emission ratio; stronger effect = higher value; in the data active means TR-FRET ratio above about 2300
SRC2 TRFRET art: TR-FRET artefact, counter-screen to PPARgamma/SRC-2 agonist assay. stronger effect = higher value. TR-FRET ratio at 8 µM. 200,000 compounds, 0.4% hits. AID 1049
PPARg SRC1 recr: promotes SRC-1 coactivator recruitment by human PPARgamma | PPARgamma-SRC-1 coactivator recruitment biochemical assay | activation, % at 8 µM | 200,000 compounds, 0.41% hits; in the data active means activation above about 19%
Target sequence (P37231 whole entry, looked up): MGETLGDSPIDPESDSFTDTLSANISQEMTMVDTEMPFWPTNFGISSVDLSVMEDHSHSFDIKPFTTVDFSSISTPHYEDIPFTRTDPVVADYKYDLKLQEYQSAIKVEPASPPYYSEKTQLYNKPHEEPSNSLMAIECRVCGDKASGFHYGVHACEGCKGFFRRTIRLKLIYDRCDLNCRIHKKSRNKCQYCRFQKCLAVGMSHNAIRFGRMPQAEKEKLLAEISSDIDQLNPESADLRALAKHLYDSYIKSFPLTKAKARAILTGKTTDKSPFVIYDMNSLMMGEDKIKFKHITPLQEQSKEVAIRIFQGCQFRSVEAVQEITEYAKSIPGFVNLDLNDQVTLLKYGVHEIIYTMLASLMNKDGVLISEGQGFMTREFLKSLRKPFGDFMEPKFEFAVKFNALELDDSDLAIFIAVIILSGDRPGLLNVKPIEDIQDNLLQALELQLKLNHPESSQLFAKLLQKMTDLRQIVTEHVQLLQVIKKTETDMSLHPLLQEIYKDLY
PPARg SRC-2 ag: promotes SRC-2 coactivator recruitment by human PPARgamma; PPARgamma LBD-SRC-2 recruitment, biochemical; 200,000 compounds, 0.34% hits; activation, % at 8 µM; AID 1032; in the data active means activation above about 22%
SRC3 TRFRET art: flags TR-FRET format artefacts in PPARgamma SRC-3 recruitment agonist screen; AID 1048; TR-FRET artefact counter-screen, PPARgamma/SRC-3 format; stronger effect = higher value; 99,000 compounds, 0.39% hits; TR-FRET ratio at 8 µM
PPARg SRC3 recr: agonists of human PPARgamma SRC-3 coactivator recruitment; activation, % at 8 µM; P37231; AID 731; biochemical PPARgamma/SRC-3 coactivator recruitment assay; 200,000 compounds, 0.26% hits; in the data active means activation above about 23%
Numbers stand for hits; . = inactive; / = no result shown. Compounds with a hit are over-represented: about 0.84% of the library has one in this group of screens. Unless noted, no stated cut-off is given here; in the data, active means TR-FRET ratio above about 2000; inactive means the rest.

SMILES	SRC1 TRFRET art	SRC2 TRFRET art	PPARg SRC1 recr	PPARg SRC-2 ag	SRC3 TRFRET art	PPARg SRC3 recr
Cn1c(C(=O)OCC(=O)NCc2ccco2)cc2sccc21	/	.	.	.	/	.
Cc1ccc(/C=N/NC(=O)CCn2nc(C)cc2C)c(C)c1	.	.	.	.	.	.
C/C(N)=C(/C#N)C(=O)CSc1nc2ccccc2[nH]1	/	.	.	.	/	.
N#Cc1cccc(NC(=O)COC(=O)c2ccccc2Sc2ccccc2C#N)c1	.	.	.	.	2131	.
COc1cccc(-c2nn(-c3ccccc3)cc2C(=O)OCC(=O)Nc2ncc(Cl)cc2Cl)c1	2559	2626	.	.	3059	.
COC(=O)c1c(NC(NC(=O)c2ccccc2)(C(F)(F)F)C(F)(F)F)sc2c1CCN(C)C2	.	1983	.	.	.	.
COC(=O)Cn1c(=NC(=O)c2sc3ccccc3c2Cl)sc2cc(S(N)(=O)=O)ccc21	.	1991	.	.	2165	.
Cc1ccc2c(c1)sc(=NC(=O)c1cccs1)n2C	2965	.	.	.	3246	.
Cc1cc(Cl)c(S(=O)(=O)N2CCN(c3ccc(F)cc3)CC2)cc1OCC(=O)NC1CCCCC1	/	.	.	.	/	.
Cc1cccc(N2C(=O)CC(Sc3nc(-c4ccccc4)c4cc(Cl)ccc4n3)C2=O)c1 (stereo not drawn)	/	2388	.	.	/	.
CCOc1ccc(N2CCc3c(C)nc(SC)nc32)cc1	.	.	.	.	.	.
O=C(Nc1nc(-c2ccc3ccccc3c2)cs1)C1CCN(S(=O)(=O)c2cccs2)CC1	.	.	.	.	2381	.
COc1cccc(CSc2ccc(S(=O)(=O)N3CCOCC3)cc2C(=O)NCC2CCCO2)c1OC (stereo not drawn)	.	.	.	.	.	.
COc1ccc(OC)c(S(=O)(=O)N2c3cc(F)ccc3CCC2C)c1 (stereo not drawn)	/	.	.	.	/	.
CCN(CC)S(=O)(=O)c1cccc(-c2n[nH]c(=S)n2C)c1	.	.	.	.	.	.
c1ccc(-c2nnsc2-c2ncc[nH]2)cc1	.	.	.	.	.	.
C=CCn1c(SCc2ccc(C(=O)OC)cc2)nnc1-c1sc(N)nc1C	.	1972	.	.	.	.
C=CCOc1c(Cl)cc(C2NC(=O)NC(C)=C2C(=O)OC)cc1Cl (stereo not drawn)	/	.	.	.	/	.
CC1CCN(S(=O)(=O)c2ccc(C(=O)Nc3sccc3C(N)=O)cc2)CC1	/	.	29	.	/	.
COc1ccc(-c2cc(-c3cccs3)c(C#N)c(SCC(=O)NCc3ccccc3)n2)cc1	/	.	39	.	/	.
COC(=O)c1c(NC(=S)Nc2ccc(C(=O)N3CCOCC3)cc2)sc2c1CCC2	.	.	.	.	2231	.
CCOc1ccc(CC(=O)C2=C(N3CCOCC3)CC(C)(C)CC2=O)cc1OCC	.	.	.	.	.	.
Cc1ccccc1CC1(CO)CCCN(C(=O)CCC(=O)c2ccccc2)C1 (stereo not drawn)	.	.	22	.	.	.
CCC(=O)N(Cc1ccco1)c1nc(C(=O)Nc2ccc(Cl)cc2)c(C)s1	.	1971	.	.	.	.
COc1ccc(C2Nc3ccccc3C(=O)N2c2ccccc2)cc1CSc1ccccn1 (stereo not drawn)	.	.	.	.	2243	.
SMILES	SRC1 TRFRET art	SRC2 TRFRET art	PPARg SRC1 recr	PPARg SRC-2 ag	SRC3 TRFRET art	PPARg SRC3 recr
Cc1cc(C)c2nc(SCC(=O)N3CC(=O)Nc4ccccc43)c(C#N)cc2c1	/	3300	.	.	/	.
COc1ccc(-c2cc(-c3ccc(Br)cc3)nc3ncnn23)cc1OC	/	2400	.	.	/	.
CCNc1nc(NCC)nc(C(=O)OCCO)n1	/	.	.	.	/	.
CC(=O)NC1=NC(=O)/C(=C/c2cc(C)n(-c3ccc(NC(C)=O)cc3)c2C)S1	.	.	.	.	2601	24.1
CCOC(=O)C1=C(C)Nc2ccccc2N=C1NC(=O)c1ccc(Cl)c(S(=O)(=O)N2CCCC2)c1	.	.	.	.	2223	.
CCn1nc(C)cc1C(=O)N1CCCC(CCC(=O)NCc2ccccc2F)C1 (stereo not drawn)	.	.	.	.	.	.
O=C(Nc1ccc(S(=O)(=O)NCc2ccccc2)cc1)c1ccc(Br)o1	/	.	.	.	/	.
CCOc1ccc(S(=O)(=O)c2c(C(=O)c3ccc(C)cc3)cnc3cc4c(cc23)OCCO4)cc1	2755	2406	.	.	2812	.
O=C(Nc1cccc2ccccc12)c1cn(-c2ccccc2)nc1-c1cccs1	/	2231	.	.	/	.
c1ccc2oc(-c3ccc(Nc4nc(N5CCCCC5)nc(N5CCOCC5)n4)cc3)nc2c1	/	.	.	.	/	.
CC(=O)c1cccc(NC(=O)c2cc3nc(C)cc(C)n3n2)c1	/	.	.	.	/	.
